PfHsp90 set2: growth inhibition of PfHsp90-expressing yeast, primary screen, antimalarial PfHsp90 inhibitor project, S. cerevisiae, BacTiter-Glo luminescence, single point, set 2 | 310,000 tested, 0.32% active | inhibition, % at 9.4 µM | AID 504621, 2011 | BacTiter-Glo ATP, 48 h; yeast lacking PDR1 and PDR3 efflux regulators;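 active = every replicate shows inhibition above about 80%, whatever the replicate mean, limit read from the data; inconclusive = mean inhibition reaches the set limit but some replicate falls short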;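 also: 0% = DMSO neutral controls and 100% = 20 µM radicicol positive controls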
Vif imaging: HIV Vif self-association inhibitors, primary screen, imaging, HEK293T, single point; HEK293T cells, Vif self-association by quenched fluorescence, 24 h; inhibition, % at 7.49 µM; 340,000 tested, 0.35% active; AID 602346, 2012; in the data active = inhibition above about 50%, passing the limit was not always enough; inconclusive = no clear call, values can overlap the other calls; inactive = below about 31%
N-glyco inh: increase of ERlucT glycosylation luciferase signal, primary screen, N-linked glycosylation inhibitor project, D54 ERlucT cells, luminescence, set 2; D54 ERlucT glycosylation luciferase reporter, 24 h; percent of 100 nM tunicamycin response; reporter increase, % at 12.5 µM; 360,000 tested, 0.23% active; AID 588692, 2011;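 active = mean luciferase reporter signal, scaled so untreated is 0 and the glycosylation-blocking control 100, at or above a set limit in every replicate; inconclusive = mean reaches the limit but not every replicate does; inactive = mean below the limit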;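 also: luciferase carries N-glycosylation sites so blocking glycosylation raises the light; 0% = median of neutral control wells and 100% = median of 100 nM tunicamycin wells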
esBAF inh: Bmi1 luciferase reporter increase in mESCs, primary screen, esBAF inhibitor project, mouse ES cells, Bmi1 luciferase knock-in, single point; AID 602393, 2012; 24 h; 100% = twice the neutral-well signal; 350,000 tested, 2% active; reporter increase, % at 12.5 µM; in the data active = activation above about 40%; inconclusive = no clear call, values can overlap the other calls;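 also: 0% = median of the plate's neutral control wells and 100% = double that signal; a rise in the Bmi1 reporter signal indicates esBAF inhibition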
Wnt act: Wnt/beta-catenin pathway activators, primary screen, cell-based, plate reader, single point | Wnt/beta-catenin reporter cell assay, activator | 300,000 tested, 1.2% active | AID 743398, 2014 | activation, % at 9.35 µM; in the data active = activation above about 30%, passing the limit was not always enough; inconclusive = no clear call, values can overlap the other calls;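 also: 0% = neutral control wells and 100% = positive control wells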
MITF TRPM1 HTS: activators of MITF-driven TRPM1 promoter reporter, primary screen, cell-based, SK-MEL-5, luciferase, single point. SK-MEL-5 TRPM1-promoter luciferase, 24 h; % of positive control, neutral wells = 0. AID 588334, 2011. 300,000 tested, 0.75% active. activation, % at 12.5 µM;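 active = mean activation of at least 80% with every replicate also reaching 80%; inconclusive = mean reaches 80% but some replicate falls short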;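 also: 0% = neutral control wells and 100% = parthenolide positive control wells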
* marks the source's active call; other numbers are inactive results; u = inconclusive; x = not tested or not shown. Sampled rows, rich in hits. Any-hit rate of the full collection: about 3%.

SMILES	PfHsp90 set2	Vif imaging	N-glyco inh	esBAF inh	Wnt act	MITF TRPM1 HTS
C[C@@H]1CN([C@@H](C)CO)C(=O)c2cccc(NS(=O)(=O)c3cn(C)cn3)c2O[C@@H]1CN(C)S(=O)(=O)c1ccccc1	x	x	x	2	x	x
O=C(CSc1nncs1)NCCCc1ccccc1	-41	-1	0	x	78*	4
O=C(C[C@H]1CC[C@H]2[C@@H](COC[C@H](O)CN2C(=O)c2ccccc2F)O1)NCc1ccc(-c2ccccc2)cc1	x	x	x	3	x	x
Cc1ccc([C@H]2C[C@H](O)[C@@H](n3cc(C4CC4)nn3)CN2Cc2cccs2)cc1	x	3	4	47*	1	x
O=C(COc1ccc(Cl)cc1Cl)NCC1(N2CCOCC2)CCCCC1	-2	-4	-7	-3	2	-4
CN1C(=O)c2cc(NC(=O)c3ccccc3)ccc2OC[C@H]2O[C@H](CC(=O)O)CC[C@@H]21	x	x	x	3	x	x
COc1ccc(-c2csc(N(CC3CCCO3)C(=O)c3ccccc3)n2)cc1 (stereo not given)	-17	-16	-6	x	3	6
COC(=O)CC/C(O)=C1\C(=O)CC(C)(C)CC1=NCc1nc2ccccc2[nH]1	-18	77*	0	6	-2	-3
N#Cc1ccc(CN2CCN(C(=O)CNC(=O)Cc3cccc4ccccc34)CC2)cc1	x	19	0	-10	1	-28
O=C(COc1ccc(Cl)cc1Cl)NC(=O)NC1CCCC1	x	4	3	48*	21	127*
Cc1ccc(C)c(CNC(=O)Nc2ccccc2)c1	-19	0	-3	51*	3	86*
O=C(NC(=S)Nn1cnnc1)c1ccccc1Cl	2	4	5	x	-1	-12
CCOP(=O)(OCC)C(NCc1ccccc1)c1ccc(Br)cc1 (stereo not given)	-9	4	1	x	x	0
CCN1C(=O)CC(N2CCN(c3ccc(C(=O)c4ccccc4)cc3)CC2)C1=O (stereo not given)	14	-3	-1	55*	-1	48
Cc1ccccc1C(=O)N1CCC(C(=O)OCc2nc(N)nc(Nc3ccccc3)n2)CC1	x	9	2	2	-4	13
O=c1[nH][nH]c(=O)c2c(NS(=O)(=O)c3ccccc3)cccc12	-3	0	-1	46*	12	33
O=C(/C=C/Nc1ccccc1F)c1ccc(Br)cc1	-13	x	-12	x	46*	32
COc1ccc(OC)c(-c2cc(C(=O)Nc3cc(C)on3)no2)c1	x	63*	-1	-4	x	-11
COCC(=O)Nc1ccc2c(c1)C(=O)N(C)[C@H]1CC[C@H](CC(=O)Nc3ccccc3C)O[C@@H]1CO2	x	x	x	-1	x	x
O=C(Oc1ccc(N(C(=O)c2ccncc2)S(=O)(=O)c2ccc(F)cc2)cc1)c1ccncc1	-15	1	-1	-4	x	-1
O=C(CSc1nnc(-c2ccc(Br)o2)n1Cc1ccccc1)c1ccccc1F	26	-10	0	-2	-2	-18
CCCN(Cc1ccc(C)cc1)C(=O)c1ccc(CNS(=O)(=O)c2ccc(C(C)=O)cc2)cc1	-6	7	-2	62*	2	u
COc1ccccc1C1CCN(C(=O)c2ccccc2)CC1	0	-3	-1	7	-2	4
CC(=O)OCc1nc2ccccc2s1	44	16	-4	43*	u	10
Nc1nc(CSC(=S)N2CCOCC2)nc(Nc2ccccc2)n1	2	1	-5	x	45*	118*
SMILES	PfHsp90 set2	Vif imaging	N-glyco inh	esBAF inh	Wnt act	MITF TRPM1 HTS
Cn1cc(C(=O)N/N=C/C(Br)=C/c2ccccc2)ccc1=O	24	4	25*	x	9	-14
Cn1c(=O)c2c(nc(N3CCN(Cc4ccccc4)CC3)n2CCCc2ccccc2)n(C)c1=O	0	-17	13	-5	-1	8
O=C(c1cccs1)N1CCN(C(=O)c2cn(-c3ccccc3)nc2-c2ccccc2)CC1	x	-20	-4	54*	12	25
COC(=O)C1C(=O)c2c([nH]c(C(=O)OC3CCCCC3)c2C)CC1C (stereo not given)	-30	-5	-1	63*	u	94*
Cc1ccc(NC(=O)O/N=C/c2ccc(N(C)C)cc2)cc1	6	-5	-2	56*	11	53
CC(C)(C)c1nnc2sc(SCC(=O)c3ccc4c(c3)OCCO4)nn2c1=O	12	-2	40*	-3	-1	-8
COc1ccc(NC(=O)O/N=C/c2ccc(N(C)C)cc2)cc1	19	23	-2	17	13	31
Cc1ccc(Cn2ccsc2=NC(=O)COC(=O)c2ccc(O)cc2O)cc1	10	x	1	47*	6	41
O=C(CCl)c1ccc2[nH]c(=O)oc2c1	-9	0	1	-1	36*	-21
COc1ccc(NC(=O)c2ccc(OCC3CCCO3)cc2)cc1Cl (stereo not given)	-5	-16	1	42*	22	57
COc1ccccc1-c1sc2cc3c(cc2c1-c1ccc(O)cc1)OCO3	107*	-3	-2	-9	1	-5
Cc1nc(C)c(-c2csc(Nc3ncccc3C)n2)s1	10	-15	-4	55*	15	36
O=C(Cc1ccccc1)Nc1nnc(-c2ccco2)s1	12	3	6	48*	x	60
NC(=O)c1cc(-c2csc(-c3cccnc3)n2)ccc1O	-52	7	4	26	10	36
CC1=Nc2ccc3ccccc3c2C1(C)C	-14	53*	-3	x	-3	7
COc1cccc(-c2cnc(C(O)c3ccc(F)cc3)[nH]2)c1 (stereo not given)	x	-2	-1	56*	2	x
CC[N+]1=C(C)C(C)(C)c2cc(C)ccc21	4	x	-4	-28	-19	-11
c1ccc(-c2ccc3sccc3n2)cc1	x	x	-3	x	48*	116*
O=C(OCC(=O)C12CC3CC(CC(C3)C1)C2)c1ccc(O)cc1O	101*	-12	-2	51*	8	49
COc1ccc(Cl)cc1N1C(=O)/C(=C/c2sccc2C)N=C1SCC(=O)NC1CC1	x	-4	-3	-8	-6	x
Cn1c(Cc2nc3ccccc3n2C)nc2ccccc21	-4	-3	-1	-3	-3	-2
